Consider 39 targets from the supplement of paper PMC12067093, “Discovery and optimisation of a covalent ligand for TRIM25 and its application to targeted protein ubiquitination” (Chemical Science, 2025).

The full data set covers some 21,000 targets. This sample favours those with the largest changes.
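Also: competitive chemoproteomic profiling in live THP-1 cells with an iodoacetamide desthiobiotin (IA-DTB) probe, comparing probe-labelled peptide intensities in compound-treated cells against DMSO-treated controls.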

UniProt P26196, sequence (P26196 whole entry, looked up): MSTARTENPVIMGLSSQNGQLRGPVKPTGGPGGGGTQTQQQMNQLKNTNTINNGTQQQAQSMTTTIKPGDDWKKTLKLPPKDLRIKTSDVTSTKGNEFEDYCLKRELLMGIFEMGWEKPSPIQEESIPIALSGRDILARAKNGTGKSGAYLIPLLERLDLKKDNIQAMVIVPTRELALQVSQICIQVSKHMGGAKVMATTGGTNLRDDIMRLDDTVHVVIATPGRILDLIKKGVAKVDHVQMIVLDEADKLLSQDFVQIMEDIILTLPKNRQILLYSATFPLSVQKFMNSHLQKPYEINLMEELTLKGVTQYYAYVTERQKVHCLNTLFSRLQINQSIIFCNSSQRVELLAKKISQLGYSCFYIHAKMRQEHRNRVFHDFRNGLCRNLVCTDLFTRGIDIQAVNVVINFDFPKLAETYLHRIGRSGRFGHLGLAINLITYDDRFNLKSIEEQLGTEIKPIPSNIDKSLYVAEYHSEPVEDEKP
UniProt Q8IY37, sequence (Q8IY37 whole entry, looked up): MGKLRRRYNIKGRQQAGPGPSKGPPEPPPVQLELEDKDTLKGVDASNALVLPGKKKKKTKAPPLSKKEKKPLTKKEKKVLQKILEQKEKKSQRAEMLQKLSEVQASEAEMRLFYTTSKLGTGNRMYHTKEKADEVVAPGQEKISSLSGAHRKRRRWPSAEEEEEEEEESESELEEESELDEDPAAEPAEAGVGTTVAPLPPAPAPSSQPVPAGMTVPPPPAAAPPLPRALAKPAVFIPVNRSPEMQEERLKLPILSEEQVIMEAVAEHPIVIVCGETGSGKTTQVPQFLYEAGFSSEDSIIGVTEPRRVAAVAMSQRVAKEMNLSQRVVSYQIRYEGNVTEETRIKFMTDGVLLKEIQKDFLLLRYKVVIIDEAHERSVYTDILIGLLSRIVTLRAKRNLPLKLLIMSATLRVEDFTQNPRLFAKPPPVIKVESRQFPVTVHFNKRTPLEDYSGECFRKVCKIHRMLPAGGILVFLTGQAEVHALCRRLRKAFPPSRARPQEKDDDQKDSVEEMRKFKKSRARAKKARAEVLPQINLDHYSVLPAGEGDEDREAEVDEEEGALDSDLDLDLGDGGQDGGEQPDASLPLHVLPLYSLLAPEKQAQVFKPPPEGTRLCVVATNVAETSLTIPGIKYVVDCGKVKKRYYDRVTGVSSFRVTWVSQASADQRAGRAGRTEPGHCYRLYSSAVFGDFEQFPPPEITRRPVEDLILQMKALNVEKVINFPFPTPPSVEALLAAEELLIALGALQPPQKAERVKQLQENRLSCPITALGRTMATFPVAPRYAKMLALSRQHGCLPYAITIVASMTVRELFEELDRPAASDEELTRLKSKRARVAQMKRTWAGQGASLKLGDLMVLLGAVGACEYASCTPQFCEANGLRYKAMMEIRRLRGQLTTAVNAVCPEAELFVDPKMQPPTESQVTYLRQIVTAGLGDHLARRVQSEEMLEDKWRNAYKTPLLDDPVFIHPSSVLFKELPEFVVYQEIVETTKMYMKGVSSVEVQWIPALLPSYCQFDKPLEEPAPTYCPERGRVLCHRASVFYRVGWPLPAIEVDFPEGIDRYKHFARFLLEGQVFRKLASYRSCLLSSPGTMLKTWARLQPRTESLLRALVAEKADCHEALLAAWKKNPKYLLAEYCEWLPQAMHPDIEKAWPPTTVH
UniProt Q86YQ8, sequence (Q86YQ8 whole entry, looked up): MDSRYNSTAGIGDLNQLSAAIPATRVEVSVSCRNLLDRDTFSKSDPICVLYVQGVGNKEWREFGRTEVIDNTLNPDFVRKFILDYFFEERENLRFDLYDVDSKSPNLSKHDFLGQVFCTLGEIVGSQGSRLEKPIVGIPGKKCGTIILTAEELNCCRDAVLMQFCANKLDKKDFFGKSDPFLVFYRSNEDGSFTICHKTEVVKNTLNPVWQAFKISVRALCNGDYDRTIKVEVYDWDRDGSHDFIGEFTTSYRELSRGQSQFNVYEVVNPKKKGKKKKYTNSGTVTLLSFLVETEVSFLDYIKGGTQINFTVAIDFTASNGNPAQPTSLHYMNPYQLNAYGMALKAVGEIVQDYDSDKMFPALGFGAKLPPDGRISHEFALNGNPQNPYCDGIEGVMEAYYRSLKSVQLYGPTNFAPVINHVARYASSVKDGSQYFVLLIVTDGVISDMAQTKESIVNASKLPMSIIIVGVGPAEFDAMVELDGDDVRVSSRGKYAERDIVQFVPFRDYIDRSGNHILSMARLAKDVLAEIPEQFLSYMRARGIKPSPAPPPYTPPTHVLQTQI
UniProt P52943, sequence (P52943 whole entry, looked up): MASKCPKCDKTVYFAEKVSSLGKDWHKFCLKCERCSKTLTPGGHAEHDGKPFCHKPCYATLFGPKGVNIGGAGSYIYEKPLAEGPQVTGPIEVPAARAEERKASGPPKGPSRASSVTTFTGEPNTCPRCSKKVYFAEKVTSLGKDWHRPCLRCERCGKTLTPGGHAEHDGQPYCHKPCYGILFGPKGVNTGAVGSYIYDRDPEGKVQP
UniProt P60981, sequence (P60981 whole entry, looked up): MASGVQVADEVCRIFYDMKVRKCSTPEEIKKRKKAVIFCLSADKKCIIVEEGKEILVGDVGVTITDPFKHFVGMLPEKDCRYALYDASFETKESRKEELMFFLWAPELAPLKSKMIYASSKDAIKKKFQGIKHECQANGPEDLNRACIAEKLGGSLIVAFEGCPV
UniProt Q9Y2S2, sequence (Q9Y2S2 whole entry, looked up): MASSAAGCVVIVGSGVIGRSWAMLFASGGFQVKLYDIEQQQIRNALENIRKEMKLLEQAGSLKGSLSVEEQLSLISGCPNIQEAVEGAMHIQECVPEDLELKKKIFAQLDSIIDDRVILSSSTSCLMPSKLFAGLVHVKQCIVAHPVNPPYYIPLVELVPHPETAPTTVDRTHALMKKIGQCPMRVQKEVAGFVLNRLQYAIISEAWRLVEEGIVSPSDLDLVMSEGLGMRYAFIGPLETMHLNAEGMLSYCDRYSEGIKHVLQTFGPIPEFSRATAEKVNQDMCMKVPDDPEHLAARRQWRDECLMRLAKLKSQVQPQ
UniProt P14868, sequence (P14868 whole entry, looked up): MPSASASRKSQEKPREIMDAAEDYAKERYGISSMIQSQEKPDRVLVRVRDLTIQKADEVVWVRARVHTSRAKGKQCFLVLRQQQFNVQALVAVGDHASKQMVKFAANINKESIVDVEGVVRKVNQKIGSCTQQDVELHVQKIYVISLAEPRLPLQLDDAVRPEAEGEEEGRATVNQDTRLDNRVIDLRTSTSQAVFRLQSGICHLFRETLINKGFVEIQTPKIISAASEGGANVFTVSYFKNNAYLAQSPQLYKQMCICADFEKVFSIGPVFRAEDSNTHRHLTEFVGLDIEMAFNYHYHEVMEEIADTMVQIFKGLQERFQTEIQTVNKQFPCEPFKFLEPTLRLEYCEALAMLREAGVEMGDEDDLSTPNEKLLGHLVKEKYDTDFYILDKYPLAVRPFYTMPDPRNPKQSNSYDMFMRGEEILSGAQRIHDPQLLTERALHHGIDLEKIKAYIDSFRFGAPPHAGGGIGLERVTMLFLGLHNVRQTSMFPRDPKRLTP
UniProt P09668, sequence (P09668 whole entry): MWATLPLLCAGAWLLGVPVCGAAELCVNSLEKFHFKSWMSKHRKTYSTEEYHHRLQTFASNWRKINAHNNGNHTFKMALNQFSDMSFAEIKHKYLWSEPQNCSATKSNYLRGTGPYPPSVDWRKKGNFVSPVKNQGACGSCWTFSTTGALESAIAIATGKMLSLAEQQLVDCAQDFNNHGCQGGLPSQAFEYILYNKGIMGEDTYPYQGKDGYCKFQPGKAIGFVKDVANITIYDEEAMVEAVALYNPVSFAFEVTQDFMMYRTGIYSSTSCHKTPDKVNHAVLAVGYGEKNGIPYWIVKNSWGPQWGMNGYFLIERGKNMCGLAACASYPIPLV
UniProt Q8NBA8, sequence (Q8NBA8 whole entry, looked up): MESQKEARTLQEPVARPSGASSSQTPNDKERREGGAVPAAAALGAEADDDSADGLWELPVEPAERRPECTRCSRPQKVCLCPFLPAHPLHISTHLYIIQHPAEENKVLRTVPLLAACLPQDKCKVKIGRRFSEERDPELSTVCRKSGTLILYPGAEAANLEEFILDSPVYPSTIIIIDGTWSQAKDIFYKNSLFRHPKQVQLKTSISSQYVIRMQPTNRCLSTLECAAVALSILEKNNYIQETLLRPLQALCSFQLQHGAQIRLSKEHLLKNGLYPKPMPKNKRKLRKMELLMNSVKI
UniProt Q5T1V6, sequence (Q5T1V6 whole entry, looked up): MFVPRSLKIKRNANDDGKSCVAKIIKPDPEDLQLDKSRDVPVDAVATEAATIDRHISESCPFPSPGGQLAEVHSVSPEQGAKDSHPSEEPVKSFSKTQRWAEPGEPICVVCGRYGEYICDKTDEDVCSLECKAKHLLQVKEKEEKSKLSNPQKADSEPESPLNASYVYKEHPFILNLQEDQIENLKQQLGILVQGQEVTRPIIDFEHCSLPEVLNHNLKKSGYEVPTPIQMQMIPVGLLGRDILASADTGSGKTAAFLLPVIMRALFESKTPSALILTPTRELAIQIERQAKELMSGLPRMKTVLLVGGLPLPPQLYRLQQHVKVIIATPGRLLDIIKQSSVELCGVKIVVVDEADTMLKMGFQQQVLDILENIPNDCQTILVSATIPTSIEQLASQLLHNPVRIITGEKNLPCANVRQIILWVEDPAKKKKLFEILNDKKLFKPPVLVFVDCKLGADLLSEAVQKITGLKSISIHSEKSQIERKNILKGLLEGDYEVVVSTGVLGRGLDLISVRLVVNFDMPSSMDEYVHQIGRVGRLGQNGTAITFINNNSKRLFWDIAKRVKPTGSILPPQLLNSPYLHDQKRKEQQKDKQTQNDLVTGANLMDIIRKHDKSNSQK
UniProt Q9NUI1, sequence (Q9NUI1 whole entry, looked up): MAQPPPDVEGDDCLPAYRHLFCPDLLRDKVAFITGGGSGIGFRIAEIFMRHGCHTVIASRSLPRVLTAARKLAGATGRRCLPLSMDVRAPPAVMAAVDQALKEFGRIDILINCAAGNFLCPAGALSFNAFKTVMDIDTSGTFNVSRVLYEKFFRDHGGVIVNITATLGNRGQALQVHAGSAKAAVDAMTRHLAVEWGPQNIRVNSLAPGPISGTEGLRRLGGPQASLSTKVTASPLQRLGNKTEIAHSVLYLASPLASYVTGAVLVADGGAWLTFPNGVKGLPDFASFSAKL

Compound in this test: CC1Cc2ccccc2N1C(=O)C1CCCN(C1)C(=O)CCl (mixture of isomers) [TRIM25 ligand 11 (diastereomer mixture)]
Briefly: probe-labelled cysteine peptide fold change vs DMSO (competition) (log2 fold change); higher = less target engagement (more negative = stronger competition). The conditions noted are these: 50 µM; THP-1; incubation time: 4 h.
Take “CPSF3_Q9UKF6_223_FCNTVHDIVNR (UniProt Q9UKF6)”: the “probe-labelled cysteine peptide fold change” value was -0.11.
In the case of “DOK3_Q7L591_133_LADCVSVLPADGESCPR (UniProt Q7L591)” it was 0.00634; in that of “DDX56_Q9NY93_185_SLLCHLPR (UniProt Q9NY93)”, 0.332.
Consider “DDX24_Q9GZR7_599_SLVFANSISCIK (UniProt Q9GZR7)”, for which the “probe-labelled cysteine peptide fold change” value amounted to 0.567.
In the case of “DDX3X_O00571_128_WCDKSDEDDWSK (UniProt O00571)” it was -0.388.
For “DTWD2_Q8NBA8_143_FSEERDPELSTVCR (UniProt Q8NBA8)” the value was 0.0336; for “DHX37_Q8IY37_766_LSCPITALGR (UniProt Q8IY37)”, 0.0316; for “DSTN_P60981_39_AVIFCLSADK (UniProt P60981)”, -0.00534.
In the case of “DIP2A_Q14689_543_ALTQACGYSEAETLTNVLDFKR (UniProt Q14689)” it was 0.286; in that of “DDX60L_Q5H9U9_502_CHVDEQSR (UniProt Q5H9U9)”, -0.526; in that of “DCTPP1_Q9H773_110_CRVDLPLAVLSK (UniProt Q9H773)”, -0.184.
As to “CORO1C_Q9ULV4_39_VTWDSSFCAVNPR (UniProt Q9ULV4)”, the “probe-labelled cysteine peptide fold change” value is -0.0375.
As for “DYNC1H1_Q14204_3573_WQASSLPADDLCTENAIMLK (UniProt Q14204)”, the “probe-labelled cysteine peptide fold change” value was -0.286.
As for “CRYL1_Q9Y2S2_141_QCIVAHPVNPPYYIPLVELVPHPETAPTTVDR (UniProt Q9Y2S2)”, the “probe-labelled cysteine peptide fold change” value is -0.0222.
For “DHRS7_Q9Y394_233_TELATYPGIIVSNICPGPVQSNIVENSLAGEVTK (UniProt Q9Y394)” the value was 0.0763; for “DPP9_Q86TI2_184_TQCSGPR (UniProt Q86TI2)”, -0.073; for “DNAJC10_Q8IXB1_161_EFDAAVNSGELWFVNFYSPGCSHCHDLAPTWR (UniProt Q8IXB1)”, -0.235.
In the case of “CSNK1A1_P48729_249_MSTPVEVLCK (UniProt P48729)” it was -0.401; in that of “CRIP2_P52943_150_DWHRPCLR (UniProt P52943)”, -0.0653; in that of “DOK3_Q7L591_493_KGPAPCDRP (UniProt Q7L591)”, 0.0304.
In the case of “DCTN1_Q14203_677_YEHALSQCSVDVYKK (UniProt Q14203)” it was 0.149; in that of “DECR2_Q9NUI1_22_HLFCPDLLR (UniProt Q9NUI1)”, -0.0816.
“DIP2B_Q9P265_1282_TCVVVAEERPR<|>DIP2C_Q9Y2E4_1263_TCVVVAEERPR (UniProt Q9Y2E4+Q9P265)”: the “probe-labelled cysteine peptide fold change” value turned out to be 0.197.
For “DOP1B_Q9Y3R5_70_LAQCLHPALPSGVHLK (UniProt Q9Y3R5)” the value was 0.136.
In the case of “DLGAP5_Q15398_129_YRPDMPCFLLSNQNAVK (UniProt Q15398)” it was -0.594.
In the case of “DDX6_P26196_324_VHCLNTLFSR (UniProt P26196)” it was 0.183; in that of “DCP2_Q8IU60_391_KLQDNFETDAVYDLPSSSEDQLLEHAEGQPVACNGHCK (UniProt Q8IU60)”, -0.464; in that of “DDX46_Q7L014_501_RGAEIIVCTPGR (UniProt Q7L014)”, 0.296.
For the target “DSN1_Q9H410_191_CFEDSNGK (UniProt Q9H410)”, the “probe-labelled cysteine peptide fold change” value is 0.0971.
As to “CPNE8_Q86YQ8_118_HDFLGQVFCTLGEIVGSQGSR (UniProt Q86YQ8)”, the “probe-labelled cysteine peptide fold change” value was determined as 0.595.
With “DDX59_Q5T1V6_208_QQLGILVQGQEVTRPIIDFEHCSLPEVLNHNLKK (UniProt Q5T1V6)”, the “probe-labelled cysteine peptide fold change” value was -0.182.
Consider “DUS3L_Q96G46_358_RHQCEDIFGVQLEGAFPDTMTK (UniProt Q96G46)”, for which the “probe-labelled cysteine peptide fold change” value is 0.0134.
“DARS_P14868_130_IGSCTQQDVELHVQK (UniProt P14868)”: the “probe-labelled cysteine peptide fold change” value turned out to be 0.0472.
In the case of “CTNNBL1_Q8WYA6_370_VLDHAMIGPEGTDNCHK (UniProt Q8WYA6)” it was -0.103; in that of “CTSH_P09668_272_TGIYSSTSCHK (UniProt P09668)”, -0.279; in that of “DBNL_Q9UJU6_97_KGACASHVSTMASFLK (UniProt Q9UJU6)”, -0.568.
Regarding “DUS3L_Q96G46_396_TVEVDFVDINVGCPIDLVYKK (UniProt Q96G46)”, the “probe-labelled cysteine peptide fold change” value was -0.11.
With “CSMD2_Q7Z408-3_2_CDAHLR (UniProt Q7Z408)”, the “probe-labelled cysteine peptide fold change” value is -0.972.
For “DNAJA1_P31689_271_RGEDLFMCMDIQLVEALCGFQK (UniProt P31689)”, the “probe-labelled cysteine peptide fold change” value worked out at 0.281.
